# Screens: PubChem BioAssay, National Center for Advancing Translational Sciences (NCATS)
# HEK293 tox: qHTS of GLP-1 Receptor Inverse Agonists: Cytotox Screen; HEK293 cAMP-luciferase reporter cells, luminescence, 24 h; Potency, µM (highest dose often 38.3 µM), hits mostly inhibitors; actives 0.13% (n = 410,000);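 note: loss of luciferase light is scored as toxicity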
#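 Step one: seed cells (200 cells/uL, DMEM with 10% Nu serum, 1% pen-strep). Step two: 12-hour incubation at 37 deg C. Step three: pin 23 nL compound, incubate 24 hr. Step four: add luciferase reagent, read luminescence 12 min later.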
# TSHR antag: Antagonists of the Thyroid Stimulating Hormone Receptor: HTS campaign; activity change, negative = inhibition, % at 11.5 µM; TSHR-expressing cells, TSH-stimulated cAMP HTRF, 2 h; active compounds read low; actives 0.2% (n = 330,000); Thyrotropin receptor (Homo sapiens), P16473;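 active = activity change below a set negative limit, meaning inhibition stronger than a set level, cut at about -70% in these data; inconclusive = activity change between two set negative limits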
#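 Inhibition of cAMP made by TSHR-expressing cells under TSH stimulation (4nM final, EC80; 2 h, 37 deg C) is quantified with a one-step lysis HTRF kit, anti-cAMP cryptate versus cAMP-d2.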
# PTHR1 agonist: qHTS for PTHR1 Agonists: Primary Screen; Parathyroid hormone/parathyroid hormone-related peptide receptor (Homo sapiens), Q03431; HEK293 GP2 PTHR1 cells, GloSensor cAMP luminescence, 1 h; Potency, µM (titrated, usually from 115 µM), usual class: activators; actives 0.075% (n = 410,000); AID 743266, 2014; note: nearly all actives have a fitted effect of over 55% in size
#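 HEK-293-derived GP2 cells expressing PTHR1 and a GloSensor cAMP reporter, 3,000/well, plated overnight, given luciferin plus IBMX (each 0.5 mM as added) for 1 h at 37 °C, then compound for 1 h at 37 °C. Luminescence was read after 15 min at room temperature.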
# GLP-1R agonist: qHTS of GLP-1 Receptor Agonists | Glucagon-like peptide 1 receptor (Homo sapiens), P43220 | HEK293 GLP-1R CRE-luciferase, luminescence, 4-6 h; cells express a hypersensitive GLP-1R form | Potency, µM (highest dose often 45.6 µM), actives largely listed as activators | actives 0.007% (n = 380,000)
# Target sequence (P43220 whole entry, looked up): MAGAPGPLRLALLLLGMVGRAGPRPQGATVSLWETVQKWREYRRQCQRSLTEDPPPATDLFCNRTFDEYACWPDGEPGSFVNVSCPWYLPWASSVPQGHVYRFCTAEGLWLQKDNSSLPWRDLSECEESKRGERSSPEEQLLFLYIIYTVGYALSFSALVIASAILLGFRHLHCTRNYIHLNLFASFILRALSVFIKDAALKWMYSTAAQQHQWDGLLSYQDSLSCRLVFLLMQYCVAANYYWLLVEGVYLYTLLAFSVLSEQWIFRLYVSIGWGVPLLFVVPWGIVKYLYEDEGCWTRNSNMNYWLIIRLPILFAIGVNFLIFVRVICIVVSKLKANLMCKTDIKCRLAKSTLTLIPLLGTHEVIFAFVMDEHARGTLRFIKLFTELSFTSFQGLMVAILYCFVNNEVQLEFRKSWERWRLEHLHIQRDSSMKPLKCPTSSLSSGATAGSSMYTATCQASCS
# GLP-1R inv ag: qHTS of GLP-1 Receptor Inverse Agonists (Inhibition Mode) | Glucagon-like peptide 1 receptor (Homo sapiens), P43220 | HEK293 GLP-1R CRE-luciferase, luminescence, 24 h; GLP-1R form is constitutively active | Potency, µM (doses to about 38.3 µM), actives largely listed as inhibitors | actives 1.6% (n = 410,000) | AID 624417, 2012; note: nearly all actives have a fitted effect of over 55% in size
#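 Seeding at 200 cells/uL, 12 h culture, 24 hr compound treatment, then luciferase reagent and a luminescence read; cells are HEK293 stably expressing a constitutively active GLP-1R plus cAMP-responsive luciferase.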
# Numbers stand for hits; n = inactive; u = inconclusive; x = no result given. Sampled rows, rich in hits. Any-hit rate of the full collection: about 1.8%. Unless noted, calls come from the whole dose curve; as a rule, active = well fitted curve in the direction sought with a large enough effect; inconclusive = small, poorly fitted or top-dose-only effect, or another doubt; inactive = no such curve, though single readings can be large; an effect the other way counts as inactive or inconclusive.
SMILES,HEK293 tox,TSHR antag,PTHR1 agonist,GLP-1R agonist,GLP-1R inv ag
S=C1NCCc2ccc(Cl)cc2C1c1ccccc1Cl (centres undefined),u,n,n,n,u
S=C(NC1CCCCC1)NN(c1ccccc1)c1ccccc1,u,n,n,n,10µM
Cc1cc(/C=C(\C#N)C(=O)NCc2cccs2)c(C)n1-c1ccccc1F,n,n,n,n,2.82µM
COc1ccc(NC(=O)CSc2ncc3c(n2)-c2cc(Cl)ccc2N(Cc2ccccc2F)S3(=O)=O)cc1,n,x,n,x,n
c1ccc(CCNc2ncnc3scc(C4COc5ccccc5O4)c23)cc1 (centres undefined),u,n,u,n,7.94µM
C=CCn1c(SCC(=O)Nc2c(C)n(C)n(-c3ccccc3)c2=O)nc2sc(C)c(-c3ccccc3)c2c1=O,n,n,n,n,3.2µM
CCOC(=O)N1CCC(NC(=S)Nc2ccc3nc(N4CCN(C)CC4)cc(C)c3c2)CC1,n,n,n,n,u
COc1ccccc1N1CCN(S(=O)(=O)c2ccc(-c3cc(C(F)(F)F)on3)s2)CC1,n,x,n,x,u
c1cncc(-c2nc(NCCCN3CCOCC3)c3c4c(sc3n2)CCC4)c1,n,n,n,n,11.2µM
COc1ccc(NC(=O)C2(C)Cc3c(-c4cccc(NC(C)=O)c4)ccnc3O2)cn1 (centres undefined),u,x,n,n,1.1µM
CN1N=C2c3ccccc3CCCC2C1c1ccc(F)cc1 (centres undefined),n,n,u,n,7.1µM
CN(c1ccccc1)c1ccc(/C=C(/CCC(=O)O)c2nc3ccccc3s2)cc1[N+](=O)[O-],n,x,n,n,11µM
Cc1cc(C)cc(NC(=S)N=Nc2c(O)n(C)c3ccc(S(=O)(=O)N4CCOCC4)cc23)c1,u,n,n,n,u
Cn1cc(C(=O)NCCc2ccccc2)c(=O)c2cc(S(=O)(=O)N3CCCCCC3)ccc21,n,x,n,x,n
Cc1cc(C)cc(NC(=O)Cc2c(C(=O)O)c(C)cn2C)c1,n,x,n,x,n
CC(=O)N1CCN(C(=O)c2cc3ccccc3o2)CC1,n,n,n,n,n
CCCC(c1nnnn1CC1CCCO1)N1CCN(c2nc3ccccc3s2)CC1 (centres undefined),n,n,n,n,u
Cc1ccc(O)c(NC(=O)c2nc3nc(C)cc(C(F)F)n3n2)c1,n,x,n,n,n
CC#CCC(C)[C@H](O)/C=C/C1[C@H](O)C[C@@H]2C/C(=C\CCCC(=O)O)C[C@H]12 (some centres undefined),x,x,x,n,x
CCN(CC)c1ccc(C(=O)NC(=S)N2CCN(Cc3ccc4c(c3)OCO4)CC2)cc1,n,n,n,n,10µM
Cc1cccc(-n2ncc3c(N4CCOCC4)ncnc32)c1,n,n,n,n,3.16µM
CCCCNC(=O)c1ccccc1NC(=O)CCSc1ccccc1,n,n,n,n,10µM
Cc1cccc(NC(=S)N/N=C2/CCCCc3ccccc32)c1,n,n,n,n,u
COc1ccc(OC)c(NC(=O)C2CCN(S(=O)(=O)c3c(C)noc3/C=C/c3ccc(C)cc3)CC2)c1,n,x,n,n,n
CCN(C(=O)CSc1nc2ccccc2nc1Cc1cccc(OC)c1)c1cccc(C)c1,n,x,n,x,11µM
COc1ccc(NC(=O)CN(C)C(=O)c2sc3ccccc3c2Cl)cc1,n,n,n,n,u
CCCCN1C(C(=O)c2ccccc2)=C(OC(=O)CC)c2ccccc2S1(=O)=O,n,x,n,x,u
COc1ccc(N(C(=O)COc2c(C)cccc2C)S(=O)(=O)c2ccc(Cl)cc2)cc1,n,x,n,x,10µM
CN1CCN(NC(=O)c2cn(-c3ccccc3)nc2-c2cccs2)CC1,n,n,n,n,n
